Experimental findings from PubChem BioAssay are described below.

For one test, the target named is Albumin (Bos taurus) (UniProt P02769). Briefly: bovine serum albumin binders on microarray, profiling panel, artefact control for SMM control protein annotation, biochemical, small-molecule microarray, Alexa647 label, 635/667 nm fluorescence (AID 1118).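 Note: score merges 667 nm emission intensity and signal-to-noise per printed compound spot.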 Conditions: BSA-A647 binding, fluorescence 635 nm, higher = more signal.
Chain of Albumin (Bos taurus) (P02769 whole entry, looked up): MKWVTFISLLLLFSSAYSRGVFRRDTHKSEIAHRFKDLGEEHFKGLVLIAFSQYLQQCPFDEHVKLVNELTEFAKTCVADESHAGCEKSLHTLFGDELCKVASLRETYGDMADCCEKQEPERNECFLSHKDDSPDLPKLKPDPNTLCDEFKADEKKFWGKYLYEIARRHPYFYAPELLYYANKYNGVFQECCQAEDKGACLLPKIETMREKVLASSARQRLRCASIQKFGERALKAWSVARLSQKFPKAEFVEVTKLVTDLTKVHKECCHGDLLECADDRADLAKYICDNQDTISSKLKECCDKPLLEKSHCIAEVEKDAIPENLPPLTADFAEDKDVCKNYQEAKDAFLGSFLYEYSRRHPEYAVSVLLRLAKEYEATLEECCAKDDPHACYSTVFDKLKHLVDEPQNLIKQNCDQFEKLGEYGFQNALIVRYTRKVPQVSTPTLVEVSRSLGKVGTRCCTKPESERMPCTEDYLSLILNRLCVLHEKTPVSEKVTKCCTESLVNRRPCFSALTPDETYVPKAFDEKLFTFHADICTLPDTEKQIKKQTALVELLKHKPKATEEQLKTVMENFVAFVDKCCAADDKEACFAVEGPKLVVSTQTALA
The nature of test [1]: small-molecule microarray binders of probe aXIP, primary screen, biochemical, NeuroSMM set, 635/667 nm fluorescence (AID 1119).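 Note: probe is the protein aXip251-270 applied at 1 µg/mL to compound-printed slides; binding of probe to printed compounds measured as 667 nm fluorescence plus signal to noise.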 The conditions noted are these: higher = more signal, called active from +8 up or from −8 down.
Test [2] in a line: small-molecule binders of probe aNOTCH3, primary screen, biochemical, small-molecule microarray, 635/667 nm fluorescence (AID 1120).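 Note: probe is a biotin-tagged antibody raised against NOTCH3 rather than NOTCH3 protein; score merges spot fluorescence near 667 nm with spot signal to noise.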 Conditions: higher = more signal.
A short description of test [3]: small-molecule binders of probe aNOTCH2, primary screen, biochemical, small-molecule microarray, 635/667 nm fluorescence (AID 1121).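 Note: score merges feature fluorescence read at 667 nm with its signal to noise.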 The conditions noted are these: higher = more signal.
The target of test [4] is Carbonic anhydrase 2 (Homo sapiens) (UniProt P00918). Briefly: CAII small-molecule binders, profiling panel, biochemical, small-molecule microarray, Alexa647-labelled CAII (AID 1122). The conditions noted are these: CAII-A647 binding fluorescence, higher = more signal.
Test [5] can be described thus: COS7 lysate on small-molecule microarray, probe aHis, 635 nm (AID 1123).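 Note: z-score combines 667nm fluorescence intensity with signal-to-noise per printed compound spot.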 Conditions: COS7 cell lysate, fluorescence, higher = more signal.
The nature of test [6]: compound binding in COS7 lysate, probe aLAP1, primary screen, cell lysate, small-molecule microarray (AID 1124).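 Note: lysate comes from COS7 cells expressing LAP1 and is applied at 0.3 µg/mL; score merges spot fluorescence near 667 nm with signal-to-noise over triplicate slides.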 Conditions: probe aLAP1, fluorescence, higher = more signal.
The test system of another test is Sam68 (KHDRBS1). Briefly: Sam68 small-molecule binders, primary screen, biochemical, small-molecule microarray, 635 nm fluorescence (AID 1125).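 Note: score merges 667 nm channel intensity with signal to noise over triplicate slides.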 The conditions noted are these: small-molecule microarray binding, higher = more signal.
For test [7], the system named is Chordin-like protein 2 (CHRDL2). Briefly: CHRDL2 small-molecule binders, primary screen, biochemical, small-molecule microarray, 635 nm fluorescence (AID 1126).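 Note: printed compound slides probed with Chrdl2 protein at 4 µg/mL for 1 h at 4 C; score merges 667 nm emission intensity with signal to noise over three replicate slides.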 The conditions noted are these: small-molecule microarray binding, fluorescence 635 nm; higher = more signal.
Test [8] addresses Concanavalin-A (Canavalia ensiformis) (UniProt P02866). Briefly: ConA small-molecule binders, primary screen, artefact control for SMM control protein annotation, biochemical, small-molecule microarray, Alexa647 label, 635 nm (AID 1127).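 Note: z combines 667 nm emission intensity with signal-to-noise across three replicate slides.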 The conditions noted are these: ConA-A647 binding fluorescence, higher = more signal.
Test [9] in a line: anti-His antibody binders, primary screen, artefact control for SMM control protein annotation, biochemical, small-molecule microarray, 635 nm fluorescence (AID 1128).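 Note: score merges feature fluorescence with signal-to-noise for each printed compound spot.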 Conditions: anti-His Alexa647 antibody binding, higher = more signal.
Test [10] concerns Human papillomavirus type 1a E7 protein (residues 1-88). Briefly: HPV1a E7 small-molecule binders, primary screen, biochemical, small-molecule microarray, residues 1-88, 635 nm (AID 1129). The conditions noted are these: small-molecule microarray binding, fluorescence 635 nm; higher = more signal.
For test [11], the target named is Focal adhesion kinase 1 (Homo sapiens) (UniProt Q05397). Briefly: small-molecule microarray binders of FAK, primary screen, biochemical, 635/667 nm fluorescence, BSA, DTT (AID 1130).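 Note: composite of spot emission at 667 nm and signal to noise over triplicate slides.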 The conditions noted are these: PTK2 binding, 635 nm fluorescence, higher = more signal.
Chain of Focal adhesion kinase 1 (Homo sapiens) (Q05397 whole entry, looked up): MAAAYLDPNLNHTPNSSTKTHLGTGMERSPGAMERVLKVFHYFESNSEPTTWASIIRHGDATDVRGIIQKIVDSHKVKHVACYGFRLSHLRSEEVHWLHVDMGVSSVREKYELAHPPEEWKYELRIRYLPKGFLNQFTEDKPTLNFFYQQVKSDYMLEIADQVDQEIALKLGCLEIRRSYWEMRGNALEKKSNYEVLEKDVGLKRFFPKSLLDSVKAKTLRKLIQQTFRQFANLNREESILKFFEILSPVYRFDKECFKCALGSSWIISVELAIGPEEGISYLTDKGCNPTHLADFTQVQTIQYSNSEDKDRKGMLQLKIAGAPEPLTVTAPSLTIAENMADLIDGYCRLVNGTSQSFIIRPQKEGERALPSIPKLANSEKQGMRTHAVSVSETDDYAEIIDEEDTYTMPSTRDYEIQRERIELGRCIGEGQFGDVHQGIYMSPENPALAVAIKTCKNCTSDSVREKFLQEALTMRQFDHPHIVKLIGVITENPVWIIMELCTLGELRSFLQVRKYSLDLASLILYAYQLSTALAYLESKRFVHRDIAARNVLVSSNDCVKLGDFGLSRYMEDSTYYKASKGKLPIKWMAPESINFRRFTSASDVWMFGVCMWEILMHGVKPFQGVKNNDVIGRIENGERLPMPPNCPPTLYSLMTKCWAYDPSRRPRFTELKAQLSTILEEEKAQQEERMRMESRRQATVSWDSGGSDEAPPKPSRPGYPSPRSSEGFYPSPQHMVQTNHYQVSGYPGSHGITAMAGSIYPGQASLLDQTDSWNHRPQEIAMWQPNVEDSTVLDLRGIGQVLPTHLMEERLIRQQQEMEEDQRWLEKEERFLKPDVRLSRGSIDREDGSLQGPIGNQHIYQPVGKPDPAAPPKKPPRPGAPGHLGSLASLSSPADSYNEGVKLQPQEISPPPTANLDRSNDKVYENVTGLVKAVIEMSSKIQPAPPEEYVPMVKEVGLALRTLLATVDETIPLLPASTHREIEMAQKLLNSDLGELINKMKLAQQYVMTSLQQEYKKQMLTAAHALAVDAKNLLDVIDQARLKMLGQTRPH
In test [12] the test system is Fibrinogen (Alexa647-labelled). Briefly: fibrinogen binders on compound microarrays, profiling panel, artefact control for SMM control-protein annotation, biochemical, small-molecule microarray, 635/667 nm fluorescence (AID 1131).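 Note: z-score merges 667 nm fluorescence with per-spot signal-to-noise over triplicate slides.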 Conditions: fibrinogen-A647 binding fluorescence, higher = more signal.
The target of test [13] is Follistatin (Homo sapiens) (UniProt P19883). Briefly: follistatin binders on small-molecule microarrays, primary screen, biochemical, small-molecule microarray, 635/667 nm fluorescence (AID 1132). Conditions: FST binding, 635 nm fluorescence, higher = more signal.
Chain of Follistatin (Homo sapiens) (P19883 whole entry, looked up): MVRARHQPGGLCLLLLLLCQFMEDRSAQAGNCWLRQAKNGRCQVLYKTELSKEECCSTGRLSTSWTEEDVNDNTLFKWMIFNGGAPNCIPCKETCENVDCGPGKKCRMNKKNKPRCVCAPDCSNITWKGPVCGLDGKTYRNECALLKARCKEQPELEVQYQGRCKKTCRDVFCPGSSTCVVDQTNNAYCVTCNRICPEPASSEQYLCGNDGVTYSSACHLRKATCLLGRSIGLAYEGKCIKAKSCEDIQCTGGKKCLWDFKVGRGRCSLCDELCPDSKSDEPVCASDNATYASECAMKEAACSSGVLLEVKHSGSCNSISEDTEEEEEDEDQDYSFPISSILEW
Test [14] concerns the target Fibroblast growth factor 2 (Homo sapiens) (UniProt P09038). As to the kind of experiment: FGF2 binders on small-molecule microarrays, primary screen, biochemical, small-molecule microarray, 635/667 nm fluorescence (AID 1133). The conditions noted are these: small-molecule microarray binding, FGF2, fluorescence 635/667; higher = more signal.
Test [15] can be described thus: mitochondrial membrane potential change in A549 cells, profiling panel, cell-based, JC-1 fluorescence, basal, 24 h, 100 nL (AID 1138).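 Note: A549 lung adenocarcinoma cells under basal conditions with no added stimulus; test concentration not given here.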 Conditions: higher = more signal.
The next test relates to Lefty1. As to the kind of experiment: Lefty1 binders on small-molecule microarrays, primary screen, biochemical, small-molecule microarray, 635/667 nm fluorescence (AID 1139). Conditions: small-molecule microarray binding, fluorescence 635/667; higher = more signal.
In test [16] the test system is wheat germ agglutinin (Triticum aestivum), Alexa647-labelled. Briefly: wheat germ agglutinin binders on compound microarrays, profiling panel, artefact control for SMM control-protein annotation, biochemical, small-molecule microarray, 635/667 nm fluorescence (AID 1140).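 Note: score merges 667 nm feature emission with signal to noise over triplicate slides.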 Conditions: WGA-A647 binding, 635 nm fluorescence, higher = more signal.
The target of test [17] is Luciferin 4-monooxygenase (Photinus pyralis) (UniProt P08659). As to the kind of experiment: firefly luciferase enzyme inhibitors, primary screen, biochemical, luminescence, purified enzyme, 2006 set (AID 1141).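 Note: cell-free assay with purified firefly luciferase at 100 ng per well in PBS; test concentration not given here.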 Conditions: SteadyGlo luminescence, 30 min, higher = more signal, called active from +8 up or from −8 down.
Chain of Luciferin 4-monooxygenase (Photinus pyralis) (P08659 whole entry, looked up): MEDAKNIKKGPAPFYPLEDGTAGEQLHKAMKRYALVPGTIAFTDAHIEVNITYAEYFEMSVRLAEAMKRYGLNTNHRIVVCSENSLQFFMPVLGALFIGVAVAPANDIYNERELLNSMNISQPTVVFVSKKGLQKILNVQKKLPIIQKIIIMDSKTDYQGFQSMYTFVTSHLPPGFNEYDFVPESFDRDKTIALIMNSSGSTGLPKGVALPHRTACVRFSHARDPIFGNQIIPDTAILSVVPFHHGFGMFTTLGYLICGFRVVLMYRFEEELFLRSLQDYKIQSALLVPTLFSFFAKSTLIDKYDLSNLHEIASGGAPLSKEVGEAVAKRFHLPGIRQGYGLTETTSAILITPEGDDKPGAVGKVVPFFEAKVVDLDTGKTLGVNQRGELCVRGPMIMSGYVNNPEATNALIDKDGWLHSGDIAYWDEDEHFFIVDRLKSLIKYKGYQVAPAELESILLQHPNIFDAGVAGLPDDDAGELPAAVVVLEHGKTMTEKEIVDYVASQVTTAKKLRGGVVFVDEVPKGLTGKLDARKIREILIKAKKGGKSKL

Each structure is given as a SMILES string. The source made the active and inactive calls.

Chain of Concanavalin-A (Canavalia ensiformis) (P02866 whole entry, looked up): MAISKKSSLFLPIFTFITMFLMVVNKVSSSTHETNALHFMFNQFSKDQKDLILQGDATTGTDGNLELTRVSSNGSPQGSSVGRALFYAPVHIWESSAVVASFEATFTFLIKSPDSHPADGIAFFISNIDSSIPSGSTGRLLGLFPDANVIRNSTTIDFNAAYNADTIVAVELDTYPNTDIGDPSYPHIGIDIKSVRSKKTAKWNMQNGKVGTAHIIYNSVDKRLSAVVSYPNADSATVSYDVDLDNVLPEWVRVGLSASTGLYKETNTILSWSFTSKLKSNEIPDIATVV
Chain of Fibroblast growth factor 2 (Homo sapiens) (P09038 whole entry, looked up): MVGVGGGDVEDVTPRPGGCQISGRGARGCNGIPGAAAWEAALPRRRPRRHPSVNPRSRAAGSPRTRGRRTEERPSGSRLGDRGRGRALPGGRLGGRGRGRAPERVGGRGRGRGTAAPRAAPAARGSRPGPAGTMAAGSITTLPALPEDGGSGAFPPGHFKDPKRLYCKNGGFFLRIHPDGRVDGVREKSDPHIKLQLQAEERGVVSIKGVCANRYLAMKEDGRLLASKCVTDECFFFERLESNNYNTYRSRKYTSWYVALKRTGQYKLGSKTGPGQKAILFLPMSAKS

As to `CCN1C(=O)[C@H]2[C@H]3[C@H](O)C=CC(=O)[C@@H]3CC[C@H]2C1=O`, the composite z-score was -0.338 with Albumin (Bos taurus); 0.0519 in test [2]; -0.117 in test [3]; -0.132 in test [4]; -0.177 in [5]; 0.402 in test [6]. The composite z-score with Sam68 (KHDRBS1) turned out to be 0.234; in test [7], 0.587; in test [8] it was 0.373; in [9] it was 0.635; in test [10], 0.936; in [11], 0.0565. Besides, the composite z-score was 0.677 in [12]; 0.307 in test [13]; 0.731 in [14]; 0.514 with Lefty1; 0.295 in test [16]. Moreover, the composite Z-score in test [1] is -0.56 (inactive). The values for the z-score in test [15] and in test [17] were -0.774 and -0.605 (inactive), respectively.

As to `COC(=O)CC=C[C@@H](C)[C@@H](C=NO[C@H](C)c1cn([C@@H]2COC[C@H]2O)nn1)OC`, the composite z-score was 0.162 in the test with Albumin (Bos taurus); -0.0377 in test [2]; -0.122 in test [3]; -0.111 in test [4]; 0.214 in [5]; -0.115 in test [6]. Further, the composite z-score in the test on Sam68 (KHDRBS1) is 0.747; in test [7], 0.666; in test [8], 0.266; in test [9] it was 1.19; in test [10] it was 0.695; in test [11] it was -0.0208. The composite z-score was -0.0974 in test [12]; 0.341 in test [13]; 0.796 in [14]; 0.645 in the test on Lefty1; -0.116 in test [16]. The composite Z-score in test [1] is -0.311 (inactive). The z-score in test [15] was 0.014; in test [17], -0.287 (inactive).

As to `CC(C)(C)N1CC=CC23O[C@@H]4C=CCCOC(=O)C4[C@H]2C(=O)N(CCCCCO)[C@@H]3C1=O` (stereo not given in full), the composite z-score in the test with Albumin (Bos taurus) was 0.568; in test [2], 0.285; in [3], -0.175; in [4], 0.874; in test [5], 0.518; in [6] it was 0.726. The composite z-score in the test with Sam68 (KHDRBS1) was 0.598; in test [7], -0.503; in test [8], -0.339; in test [9] it was 0.373; in test [10] it was 0.233; in [11], -0.441. Also, the composite z-score was -1.67 in test [12]; -0.435 in test [13]; -0.51 in [14]; 0.887 with Lefty1; 0.671 in [16]. Also, in test [1], the composite Z-score was 0.08 (inactive). In addition, the figures for the z-score in test [15] and in [17] were 0.678 and -0.789 (inactive), respectively.

For `COCCOC(=O)N1C(=O)[C@@]2(c3cc(C#CCNC(N)=O)ccc31)[C@H](c1ccccc1OCCO)N1[C@H](c3ccccc3)[C@H](c3ccccc3)OC(=O)[C@H]1[C@@H]2C(=O)N1CCN(c2ncccn2)CC1`, the composite z-score is 0.583 with Albumin (Bos taurus); 0.169 in [2]; -0.0028 in test [3]; 0.537 in test [4]; 1.92 in [5]; 0.579 in test [6]. Further, the composite z-score is 1.32 with Sam68 (KHDRBS1); -0.119 in test [7]; 1.06 in test [8]; 1.94 in test [9]; 0.74 in test [10]; 0.491 in test [11]. For the same compound, the composite z-score in test [12] was 0.714; in test [13], 0.705; in test [14] it was 1.55; in the test on Lefty1, 0.296; in [16], 0.727. In addition, the composite Z-score in test [1] is 0.339 (inactive). The z-score is -1.08 in [15] and -1.9 (inactive) in [17].

In the case of `COC(=O)[C@H](C)NC(=O)CCC1CC(OC(=O)NCc2ccc3c(c2)OCO3)CC2(CCCC(COC(=O)NCCOc3ccccc3)O2)O1` (stereo not given in full), the composite z-score with Albumin (Bos taurus) is 0.469; in [2], 0.14; in test [3] it was -0.0889; in [4], 0.356; in test [5], 0.508; in test [6] it was 0.114. The composite z-score in the test on Sam68 (KHDRBS1) is 1.3; in test [7] it was 0.344; in test [8] it was 0.906; in test [9] it was 0.486; in [10], 1.15; in [11], 0.0281. Moreover, the composite z-score in test [12] came to 0.59; in test [13], 0.463; in test [14], 1.09; in the test on Lefty1 it was 0.735; in [16] it was 0.262. Further, the composite Z-score in test [1] is 0.794 (inactive). For the same compound, the values for the z-score in test [15] and in [17] were 1.09 and -0.314 (inactive), respectively.

As for `O=C(CS)NCCCCCNC(=O)[C@H]1C[C@H]2C(=O)N3CCC[C@H]3C(=O)N2[C@H]1c1cccc(OCCO)c1`, the composite z-score with Albumin (Bos taurus) is -1.4; in test [2], 0.121; in test [3] it was -0.101; in test [4], 0.46; in test [5], 2.45; in [6], 0.729. Also, the composite z-score turned out to be 1.34 with Sam68 (KHDRBS1); 1.4 in [7]; 1.2 in test [8]; 3.13 in test [9]; 1.11 in [10]; 2.11 in [11]. Also, the composite z-score in test [12] was determined as 0.65; in [13] it was 1.45; in test [14], 1.92; in the test on Lefty1 it was 1.65; in test [16], 0.777. Further, the composite Z-score in test [1] was 0.62 (inactive). Further, the values for the z-score in test [15] and in test [17] were 0.509 and -1.22 (inactive), respectively.
